Laboratory results reported in PubChem BioAssay (EPA / NIEHS).
The source made the active and inactive calls. The calls were made as follows: active = hit-call score of the fitted dose curve at least 0.9, where 1 is the maximum; inactive = score below 0.9.

Columns and labels:
Details in all cases: mRNA level, 48 h; actives raise or lower the signal
[1] = read-out: CYP2C9 (gene 1559); experiment: LTEA_HepaRG_CYP2C9: Life Technologies and Expression Analysis (LTEA) Assay for CYP2C9 using HepaRG (AID 2283484)
Procedure, shortened: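 Eight-point concentration-response (highest 100 uM, half-log dilutions) in HepaRG cells for 48 h; CYP2C9 expression by qRT-PCR normalized to ACTB, GAPDH, POLR2A. Bidirectional fit, DMSO baseline.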

[2] = read-out: CYP2E1 (gene 1571); experiment: LTEA_HepaRG_CYP2E1: Life Technologies and Expression Analysis (LTEA) Assay for CYP2E1 using HepaRG (AID 2283485)
Procedure, shortened: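 Readout is qRT-PCR of CYP2E1 mRNA, normalized to three housekeeping genes and fitted bidirectionally against 0.5% DMSO. HepaRG cells were dosed 48 h at eight concentrations, highest 100 uM with half-log dilutions.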

[3] = read-out: CYP4A11 (gene 1579); experiment: LTEA_HepaRG_CYP4A11: Life Technologies and Expression Analysis (LTEA) Assay for CYP4A11 using HepaRG (AID 2283486)
Procedure, shortened: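 Readout is CYP4A11 transcript level by qRT-PCR, normalized to three housekeeping genes and fitted bidirectionally against 0.5% DMSO. Human HepaRG cells were treated 48 h, in duplicate, with an 8-point half-log series topping at 100 uM.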

[4] = read-out: Cytochrome P450 3A4 (Homo sapiens) (UniProt P08684); experiment: LTEA_HepaRG_CYP3A4: Life Technologies and Expression Analysis (LTEA) Assay for CYP3A4 using HepaRG (AID 2283487)
Procedure, shortened: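 Differentiated HepaRG cells, plated 48 h, then dosed 48 h in serum-free induction medium with 0.5% DMSO, 8 half-log concentrations up to 100 uM, duplicate. CYP3A4 mRNA by qRT-PCR, normalized to ACTB/GAPDH/POLR2A; bidirectional fit versus DMSO.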

[5] = read-out: Pro-epidermal growth factor (Homo sapiens) (UniProt P01133); experiment: LTEA_HepaRG_EGF: Life Technologies and Expression Analysis (LTEA) Assay for Epidermal growth factor (EGF) using HepaRG (AID 2283489)
Procedure, shortened: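 EGF transcript measured by Fluidigm TaqMan qRT-PCR with three housekeeping genes for normalization, 48 h after dosing HepaRG cultures in duplicate (top 100 uM, half-log steps, 0.5% DMSO vehicle). Gain or loss relative to DMSO fitted.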

[6] = read-out: Early growth response protein 1 (EGR1) transcription factor, EGR1 (gene 1958); experiment: LTEA_HepaRG_EGR1: Life Technologies and Expression Analysis (LTEA) Assay for Early growth response protein 1 (EGR1) transcription factor using HepaRG (AID 2283490)
Procedure, shortened: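 EGR1 expression change in human HepaRG after 48 h chemical exposure, assessed by housekeeping-normalized qRT-PCR; concentration-response up to 100 uM, fitted in both directions against DMSO controls.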

[7] = read-out: Ezrin (EZR), EZR (gene 7430); experiment: LTEA_HepaRG_EZR: Life Technologies and Expression Analysis (LTEA) Assay for Ezrin (EZR) using HepaRG (AID 2283491)
Procedure, shortened: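 EZR transcript levels came from Fluidigm qRT-PCR and were normalized to three housekeeping genes after 48 h chemical exposure of HepaRG cells. Dosing used an 8-point half-log series with a 100 uM top concentration in 0.5% DMSO, tested in duplicate; both directions were fitted versus vehicle.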

[8] = read-out: Cytochrome P450 3A7 (Homo sapiens) (UniProt P24462); experiment: LTEA_HepaRG_CYP3A7: Life Technologies and Expression Analysis (LTEA) Assay for CYP3A7 using HepaRG (AID 2283492)
Procedure, shortened: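 CYP3A7 transcript measured by qRT-PCR (ACTB, GAPDH, POLR2A normalization) after 48 h chemical exposure of HepaRG cells in duplicate. Eight half-log concentrations, maximum 100 uM, 0.5% DMSO vehicle; bidirectional curve fitting against DMSO baseline.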

[9] = read-out: CYP3A5 (gene 1577); experiment: LTEA_HepaRG_CYP3A5: Life Technologies and Expression Analysis (LTEA) Assay for CYP3A5 using HepaRG (AID 2283493)
Procedure, shortened: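 Human HepaRG hepatic cells receive 48 h chemical treatment at eight concentrations (half-log steps from 100 uM) in 0.5% DMSO. Expression of CYP3A5 is quantified by Fluidigm qRT-PCR and normalized to three reference genes.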

[10] = read-out: Fatty Acid-Binding Protein 1 (FABP1), FABP1 (gene 2168); experiment: LTEA_HepaRG_FABP1: Life Technologies and Expression Analysis (LTEA) Assay for Fatty Acid-Binding Protein 1 (FABP1) using HepaRG (AID 2283494)
Procedure, shortened: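 Values reflect bidirectional concentration-response fitting of FABP1 mRNA change against 0.5% DMSO controls. Human HepaRG cultures received eight half-log doses (top 100 uM) for 48 h; expression quantified by TaqMan qRT-PCR with housekeeping-gene normalization.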

[11] = read-out: Cytochrome P450 4A22 (Homo sapiens) (UniProt Q5TCH4); experiment: LTEA_HepaRG_CYP4A22: Life Technologies and Expression Analysis (LTEA) Assay for Cytochrome P450 4A22 (CYP4A22) using HepaRG (AID 2283495)
Procedure, shortened: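 Gene expression measured by qRT-PCR against three housekeeping genes (ACTB, GAPDH, POLR2A), with gain or loss fitted relative to 0.5% DMSO vehicle. HepaRG cultures received 48 h chemical treatment, top concentration 100 uM, half-log steps, duplicate wells.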

[12] = read-out: Glutathione S-Transferase (GSTA2), GSTA2 (gene 2939); experiment: LTEA_HepaRG_GSTA2: Life Technologies and Expression Analysis (LTEA) Assay for Glutathione S-Transferase (GSTA2) using HepaRG (AID 2283497)
Procedure, shortened: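 Oxidative-stress marker GSTA2 is quantified by TaqMan qRT-PCR in HepaRG cultures treated 48 h across an eight-point range to 100 uM. Expression is normalized to endogenous controls and compared with 0.5% DMSO vehicle.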

[13] = read-out: Glutamate-cysteine ligase catalytic (GCLC), GCLC (gene 2729); experiment: LTEA_HepaRG_GCLC: Life Technologies and Expression Analysis (LTEA) Assay for Glutamate-cysteine ligase catalytic (GCLC) using HepaRG (AID 2283498)
Procedure, shortened: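 Oxidative-stress marker GCLC is measured as mRNA change in human HepaRG liver cells after 48 h chemical treatment in 0.5% DMSO, eight concentrations from 100 uM. Activity is fitted bidirectionally against vehicle.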

[14] = read-out: growth arrest and DNA damage 45 (GADD45G), GADD45G (gene 10912); experiment: LTEA_HepaRG_GADD45G: Life Technologies and Expression Analysis (LTEA) Assay for growth arrest and DNA damage 45 (GADD45G) using HepaRG (AID 2283499)
Procedure, shortened: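 GADD45G transcript level by qRT-PCR (housekeeping-normalized: ACTB, GAPDH, POLR2A) after 48 h chemical treatment of a single HepaRG lot in serum-free induction medium; eight-point half-log series up to 100 uM in 0.5% DMSO, duplicates, up- or down-regulation scored.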

[15] = read-out: Glutamate-cysteine ligase regulatory (GCLM), GCLM (gene 2730); experiment: LTEA_HepaRG_GCLM: Life Technologies and Expression Analysis (LTEA) Assay for Glutamate-cysteine ligase regulatory (GCLM) using HepaRG (AID 2283500)
Procedure, shortened: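 Endpoint is GCLM transcript level by qRT-PCR, normalized to three housekeeping genes, after 48 h chemical exposure of human HepaRG cells (0.5% DMSO vehicle, top 100 uM, half-log dilutions). Fitting was bidirectional relative to DMSO.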

[16] = read-out: Glutathione S-transferase M3 (GSTM3), GSTM3 (gene 2947); experiment: LTEA_HepaRG_GSTM3: Life Technologies and Expression Analysis (LTEA) Assay for Glutathione S-transferase M3 (GSTM3) using HepaRG (AID 2283501)
Procedure, shortened: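 GSTM3 transcript levels came from Fluidigm TaqMan qRT-PCR normalized to three housekeeping genes, fitted in both directions against DMSO. HepaRG cultures received chemicals for 48 h in serum-free induction medium (0.5% DMSO), 8 half-log concentrations up to 100 uM, duplicate.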

[17] = read-out: Heat shock 70 kDa protein 1 (HSPA1A), gene 3303; experiment: LTEA_HepaRG_HSPA1A: Life Technologies and Expression Analysis (LTEA) Assay for Heat shock 70 kDa protein 1 (HSPA1A) using HepaRG (AID 2283502)
Procedure, shortened: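 Cells were plated and cultured for 48 h, then switched to serum-free induction medium. Chemicals were added at eight half-log concentrations up to 100 uM for 48 h. RNA was then isolated and HSPA1A measured by qRT-PCR with bidirectional curve fitting against DMSO.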

[18] = read-out: Hypoxia-inducible factor 1-alpha (Homo sapiens) (UniProt Q16665); experiment: LTEA_HepaRG_HIF1A: Life Technologies and Expression Analysis (LTEA) Assay for Hypoxia-inducible factor 1 (HIF1A) Trancription factor using HepaRG (AID 2283503)
Procedure, shortened: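 HIF1A transcript level read by qRT-PCR (ACTB, GAPDH, POLR2A normalization) after 48 h chemical exposure of HepaRG cultures. Eight half-log concentrations, top 100 uM, 0.5% DMSO vehicle, duplicates; bidirectional curve fit against DMSO baseline.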

[19] = read-out: DNA damage-inducible transcript 3 (DDIT3), DDIT3 (gene 1649); experiment: LTEA_HepaRG_DDIT3: Life Technologies and Expression Analysis (LTEA) Assay for DNA damage-inducible transcript 3 (DDIT3) using HepaRG (AID 2283488)
Procedure, shortened: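 Cells are human HepaRG liver cells treated for 48 h with eight half-log concentrations up to 100 uM in 0.5% DMSO. Transcript levels come from qRT-PCR normalized to three housekeeping genes, with activity fitted in both directions relative to vehicle.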

Measured: AC50

Chain of Hypoxia-inducible factor 1-alpha (Homo sapiens) (Q16665 whole entry, looked up): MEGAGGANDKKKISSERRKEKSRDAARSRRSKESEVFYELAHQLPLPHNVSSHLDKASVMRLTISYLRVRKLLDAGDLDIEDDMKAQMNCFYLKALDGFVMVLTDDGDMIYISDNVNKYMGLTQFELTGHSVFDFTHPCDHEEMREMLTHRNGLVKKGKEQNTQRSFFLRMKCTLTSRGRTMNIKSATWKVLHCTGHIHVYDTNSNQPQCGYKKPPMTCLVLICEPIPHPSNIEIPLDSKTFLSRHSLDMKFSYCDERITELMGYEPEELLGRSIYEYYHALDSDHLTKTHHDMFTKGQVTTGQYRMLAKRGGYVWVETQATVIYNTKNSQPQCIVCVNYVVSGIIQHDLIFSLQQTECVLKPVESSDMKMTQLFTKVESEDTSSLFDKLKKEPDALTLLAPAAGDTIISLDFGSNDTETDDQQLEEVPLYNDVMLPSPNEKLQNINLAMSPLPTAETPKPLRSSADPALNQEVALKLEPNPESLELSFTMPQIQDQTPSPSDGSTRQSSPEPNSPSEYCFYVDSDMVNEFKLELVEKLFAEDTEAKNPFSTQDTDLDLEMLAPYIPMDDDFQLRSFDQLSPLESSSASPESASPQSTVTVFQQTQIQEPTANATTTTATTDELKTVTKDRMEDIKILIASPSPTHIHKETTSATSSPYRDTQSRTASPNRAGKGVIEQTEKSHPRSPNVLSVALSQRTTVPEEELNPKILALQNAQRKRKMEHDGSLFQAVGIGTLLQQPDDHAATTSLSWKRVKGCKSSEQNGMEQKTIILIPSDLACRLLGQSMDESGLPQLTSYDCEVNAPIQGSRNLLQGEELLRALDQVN
Chain of Cytochrome P450 3A7 (Homo sapiens) (P24462 whole entry, looked up): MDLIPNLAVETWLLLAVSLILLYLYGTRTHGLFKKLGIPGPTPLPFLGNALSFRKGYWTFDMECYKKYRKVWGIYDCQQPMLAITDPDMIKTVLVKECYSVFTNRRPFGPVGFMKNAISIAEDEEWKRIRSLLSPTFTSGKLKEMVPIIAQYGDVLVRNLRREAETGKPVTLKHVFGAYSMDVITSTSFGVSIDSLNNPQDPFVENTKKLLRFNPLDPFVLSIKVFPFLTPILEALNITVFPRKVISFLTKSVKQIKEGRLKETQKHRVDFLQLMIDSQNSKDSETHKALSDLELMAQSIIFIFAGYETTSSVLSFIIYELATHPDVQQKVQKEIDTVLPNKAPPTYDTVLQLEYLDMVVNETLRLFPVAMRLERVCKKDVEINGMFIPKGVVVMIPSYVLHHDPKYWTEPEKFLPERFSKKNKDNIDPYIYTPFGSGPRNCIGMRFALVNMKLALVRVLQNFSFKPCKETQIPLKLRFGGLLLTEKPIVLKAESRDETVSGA
Chain of Cytochrome P450 3A4 (Homo sapiens) (P08684 whole entry, looked up): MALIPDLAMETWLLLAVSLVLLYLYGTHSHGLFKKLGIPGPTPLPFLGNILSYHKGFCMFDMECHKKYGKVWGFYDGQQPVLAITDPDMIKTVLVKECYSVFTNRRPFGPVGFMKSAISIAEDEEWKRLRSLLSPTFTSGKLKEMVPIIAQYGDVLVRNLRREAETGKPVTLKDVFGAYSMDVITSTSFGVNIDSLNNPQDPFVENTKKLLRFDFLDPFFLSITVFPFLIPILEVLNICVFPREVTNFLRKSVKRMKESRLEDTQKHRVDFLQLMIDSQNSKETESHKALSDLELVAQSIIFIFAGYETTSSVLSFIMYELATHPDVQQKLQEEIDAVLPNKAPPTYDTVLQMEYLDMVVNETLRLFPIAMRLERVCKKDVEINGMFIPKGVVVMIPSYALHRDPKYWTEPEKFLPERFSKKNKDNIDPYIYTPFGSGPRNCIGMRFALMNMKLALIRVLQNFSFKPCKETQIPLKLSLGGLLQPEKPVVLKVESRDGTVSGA

CC(C)(O)c1ccc(CNC(=O)c2cccnc2Oc2ccc(F)cc2)cc1
active: [2] 37.9 µM | [3] 10.2 µM | [4] 8.47 µM | [8] 9.92 µM | [10] 21.9 µM | [11] 26.6 µM
not listed: [19]
inactive: all other assays above

CCCCCCCCCC[N+](C)(C)[O-]
not listed: [8]
inactive: all other assays above

C=CCCCCCCCCCCCC
not listed: [19]
inactive: all other assays above

CCCCCCC(CCCCCCCCCCC(=O)OCC(COC(C)=O)OC(C)=O)OC(C)=O (configuration not stated)
not listed: [19]
inactive: all other assays above
